# Source: PubChem BioAssay AID2384 (Southern Research Specialized Biocontainment Screening …, 2010)
# Hit rate of the full screen: of about 2,300 compounds, about 1,100 (48%) were called active. So high a share suggests a set chosen from earlier hits. The list shows a part of the results. Measured potencies and affinities stand elsewhere. A number with no mark means an inactive call. The rule behind the calls is not given here.
# Test: S. typhi counter-screen signal inhibition – fluorescence, 4 h, counter-screen for PhoP regulon inhibitor project, dose response (AID 2384)
# Conditions: S. typhi GFP reporter counter-screen; series mostly up to 150 µM; inhibition: at the top concentration
row,Compound,inhibition
1,O=C(Nc1ccncc1)c1cc(-c2ccccn2)nc2ccccc12,3.75%
2,CC(C)[C@H](NC(=O)c1ccccc1Cl)C(=O)Nc1nc(-c2ccccn2)cs1,6.8%
3,Cn1cc(S(=O)(=O)Nc2ccc(OC(F)(F)F)cc2)c(=O)n(C)c1=O,2.31%
4,CC(C)NC(=O)CN1CCN(Cc2nc(C(c3ccccc3)c3ccccc3)no2)CC1,9.52%
5,COc1ccc2c(C(=O)CCl)c[nH]c2c1,2.29%
6,O=C(O)c1cc2cc(F)ccc2[nH]1,-16.8%
7,CCN1CCN(C(=O)/C=C/c2cccc(Cl)c2)CC1,38.5%
8,CCN1CCN(C(=O)Cc2coc3cc(C)cc(C)c23)CC1,6.4%
9,COc1c(C(=O)N2CCCC2)ccc2ccccc12,-8.29%
10,Cc1c(Cl)cccc1NC(=O)C1CCN(S(C)(=O)=O)CC1,-31.6%
11,COc1cccc(OC)c1C(=O)Nc1ccc(N2CCN(S(C)(=O)=O)CC2)cc1,16.1%
12,COCc1ccc(C(=O)Nc2ccc(C(=O)O)cc2)o1,33.9%
13,CCOC(=O)Cc1[nH]nc2c1C(c1ccoc1)C(C#N)=C(N)O2 (centres undefined),16.3%
14,O=C1c2ccccc2C(=O)C1(CO)c1ccc(OC(F)F)cc1,10.6%
15,O=c1c2ccccc2nc(-c2cccc(Cl)c2)n1O,18.7%
16,COc1ccc(C(=O)O/N=C2\C(=O)N(C)c3ccccc32)cc1,-11.3%
17,CC(=O)NCCn1c(SCc2ccccc2C)nc2ccccc2c1=O,-10.7%
18,Cc1nc(SCC(=O)N2c3ccccc3Sc3ccccc32)n[nH]1,-16.7%
19,Cc1ccn2cc(C(=O)Nc3nnc(C)s3)nc2c1,-9.14%
20,Cc1cccc(N/N=C/c2ccc(O)c(O)c2O)c1,38.9%
21,O=C(NCCO)C(=O)c1c(-c2ccc(Cl)cc2)cc2ccccn12,-15.4%
22,CC(C)c1ccc(C2C(C#N)=C(N)Oc3c2oc(CO)cc3=O)cc1 (centres undefined),-1.23%
23,CCN(CC)CCNC(=O)c1cccc(NC(=O)C(=O)c2cc(Br)ccc2NC(C)=O)c1,-5.6%

row,Compound,inhibition
1,O=C(NC(=C(Cl)Cl)S(=O)(=O)c1ccc(Cl)cc1)c1ccccc1,-8.31%
2,COc1ccc(NS(=O)(=O)c2cccc(NC(=O)c3ccccn3)c2)cc1,-6.56%
3,O=C(CCl)Nc1nccs1,28.1%
4,Nc1ccc(S(=O)(=O)Nc2nccs2)cc1,-15.3%
5,CCCN1C(=O)c2ccc(C(=O)Nc3nccs3)cc2C1=O,-20.2%
6,O=C(NCc1cccnc1)c1ccc(Cl)cc1[N+](=O)[O-],-24.5%
7,O=C(Nc1ccccc1)Nc1cccc(Cl)c1,14.8%
8,O=C(NCc1ccco1)c1ccc2c(c1)N(Cc1ccccc1)CCS2,-4.41%
9,CN1C(=O)/C(=C/c2cccc(Cl)c2)Sc2ccc(C(=O)N3CCCC3)cc21,3.12%
10,O=C(COC(=O)/C=C/c1cccc(C(F)(F)F)c1)NCc1ccccc1,-4.38%
11,CCC(=O)Nc1nc(C)c(C(=O)N2CCCCC2)s1,9.2%
12,O=C1c2ccccc2C(=O)N1CCC(c1ccccc1)c1ccco1 (centres undefined),-5.55%
13,CCc1ccccc1NC(=O)c1onc(C)c1Cl,-5.45%
14,CC1(C)CC(=O)C2=C(C1)N(c1ccc(F)cc1)C(=O)CC2c1ccsc1 (centres undefined),-21.1%
15,CCc1cc(CNC(=O)C2CCC(=O)N(Cc3cccc(F)c3)C2)on1 (centres undefined),-24.2%
16,Fc1ccccc1CSc1ccc(-c2ccco2)nn1,-12.9%
17,COc1cccc(NC(=O)CSc2nncn2-c2ccccn2)c1,-7.4%
18,N#CCCn1c2ccccc2c2nc3ccccc3nc21,-2.6%
19,Cc1cccc(S(=O)(=O)c2c(N)n(/N=C/c3ccccc3)c3nc4ccccc4nc23)c1,8.36%
20,CCCCn1c(NCc2ccccc2NS(=O)(=O)c2ccc(C)cc2)nc2ccccc21,-17.6%
21,CCN1CCN(c2nc3ccccc3nc2C(C#N)S(=O)(=O)c2ccc(C)cc2)CC1 (centres undefined),16.5%
22,CCCN(CCC)c1nc(C)cc(C(C#N)c2nc3ccccc3o2)n1 (centres undefined),-11.1%
23,CS(=O)(=O)c1cnc2c(-c3ccsc3)cnn2c1N,2.48%

row,Compound,inhibition
1,CS(=O)(=O)c1cnc2c(-c3ccc(F)cc3)cnn2c1N,5.15%
2,Cc1ccc(OCC(O)Cn2c(N)nc3c2c(=O)n(C)c(=O)n3C)cc1 (centres undefined),9.77%
3,C=C(C)Cn1c(-c2ccc(OC)cc2)nc2ccccc21,-14.9%
4,CC(C)Cc1nc(N2CCOCC2)c(C#N)c2c1COC(C)(C)C2,9.96%
5,C1CCC(n2nnnc2CN2CCN(C3CCCC3)CC2)CC1,-17.6%
6,CCCCC(=O)Nc1ccc(F)c(Cl)c1,4.38%
7,CCN(CC)C(=O)C(=O)c1cn(CC(=O)N2CCc3ccccc3C2)c2ccccc12,14.3%
8,Cc1ccccc1-c1ncc(CN2CCN(C3CCCC3)C(CCO)C2)cn1 (centres undefined),-17.2%
9,O=C(On1c(-c2ccccc2)nc2ccccc2c1=O)c1ccco1,33.5%
10,COc1cccc(/C=C/C(=O)c2cccc([N+](=O)[O-])c2)c1OC,11%
11,COc1ccc(N(C(=O)c2cccnc2)S(=O)(=O)c2cccc([N+](=O)[O-])c2)cc1,-26%
12,COC(=O)c1cn(C(=O)c2ccco2)c2ccccc12,14.2%
13,COC(=O)c1ccc(OC(=O)c2cccnc2)cc1,16.5%
14,CCNC(=O)c1ccc(C2SCC(=O)N2CCc2ccccc2)cc1 (centres undefined),16.3%
15,COc1ccc(C[C@H]2CN3C(=NC[C@H]3Cc3ccccc3)N2CCNC(=O)c2ccc(C)c(Br)c2)cc1,32.1%
16,COc1ccc2c(C(=O)CN(C)C3CCCCC3)c[nH]c2c1,24.3%
17,CCN1CCN(CC(=O)Nc2ccc(C)c(Br)c2)CC1,28.8%
18,CS(=O)(=O)N(CCc1ccccc1)CC(=O)Nc1ccc2c(c1)OCO2,12.9%
19,Cc1ccnc(NC(=O)CCC(=O)N(CC(=O)NC2CCCCC2)C2CCCC2)c1,-6.73%
20,Cc1ccc(NC(=O)CCNC(=O)c2ccccc2)cc1F,22.2%
21,O=C(CSCc1ccccc1)Nc1cccc(C(=O)Nc2ccc(C(=O)O)cc2)c1,23.4%
22,CN1C2=CC=CC=CC2=[N+](C)C12C=CC(=[N+]([O-])[O-])C=C2[N+](=O)[O-] (centres undefined),18.4%
23,Cc1cccc(/C(N)=N/OC(=O)N2CCOCC2)c1,-7.33%

row,Compound,inhibition
1,Cc1ccn2cc(-c3ccc4c(c3)NC(=O)CO4)nc2c1,-22.3%
2,CC(C)n1cnnc1SCC(=O)Nc1ccc(Br)cc1F,-11.7%
3,N#Cc1ccc(-c2ccc(OCC(=O)NCCCN3CCCC3=O)cc2)cc1,29.4%
4,C1=C(CCNc2ncnc3c2[nH]c2ccccc23)CCCC1,26.6%
5,COc1ccc(-n2ncc3c(NCc4ccccn4)ncnc32)cc1,-13.1%
6,Cc1ccc(/C=N/n2c(C)nc3ccccc3c2=O)s1,-5.54%
7,Cc1ccc(-c2[nH]ncc2/C=N/n2c(C)nc3ccccc3c2=O)cc1,-18.9%
8,O=C(C[n+]1cc(-c2ccccc2)n2c1CCC2)c1cccs1,24%
9,CCOC(=O)Cc1csc(NC(=O)c2ccc(S(=O)(=O)N3CCCC3)cc2)n1,-2.31%
10,O=C(/C=C/c1ccc(O)cc1)c1ccccc1,37.9%
11,COc1cccc(C2=NO[C@@H]3C(=O)N(Cc4ccccc4)C(=O)[C@H]23)c1OC,-11.5%
12,CCc1nnc(NS(=O)(=O)c2ccc(NC(=S)NC(=O)/C=C/c3ccc([N+](=O)[O-])cc3)cc2)s1,-7.86%
13,Cc1cc2ncn(/N=C/c3ccc([N+](=O)[O-])o3)c2cc1C,13.4%
14,Cc1ccc2[nH]c(C(=O)O)c(NC(=O)CN3CCN(c4cccc(C)c4C)CC3)c2c1,22.6%
15,Cc1ccc(C(C(=O)NCCc2ccccc2)N(C(=O)c2csnn2)C2CC2)o1 (centres undefined),10%
16,[O-][n+]1c2ccccc2cc2ccccc21,5.18%
17,Cc1ccc(S(=O)(=O)NCC(=O)OCN2C(=O)c3ccccc3C2=O)cc1,-19.2%
18,CCCOc1ccc(N2C(=O)C3C(C(C)C)NC4(C(=O)c5ccccc5C4=O)C3C2=O)cc1 (centres undefined),-19.1%
19,COc1ccc(-c2csc(N)n2)cc1F,13.2%
20,CNC(=O)Nc1cccc(C(F)(F)F)c1,11.8%
21,Cc1nc2ccc(NC(=O)c3cccc(C(F)(F)F)c3)cc2o1,10.5%
22,O=C(CNC(=O)Cn1ccc2ccccc2c1=O)NCCCN1CCCCCC1,8.41%
23,Cc1cc(C)cc(NC(=O)C(Sc2nnc(C)c(=O)[nH]2)c2ccccc2)c1 (centres undefined),-6.81%

row,Compound,inhibition
1,CCCC1C(c2ccc(OC)cc2)C(C#N)(C#N)C2(C#N)CC1(N)NC2=O (centres undefined),-3.98%
2,CCNC(=S)N1CCN(CC)CC1,-4.27%
3,O=C(Nc1ccc(Br)cc1)N1CCCCC1,20.1%
4,O=C1NC(=S)S/C1=C1\Sc2ccccc2N1CCCS(=O)(=O)O,11.1%
5,Cn1c(=O)c(=O)n(C)c2cc(S(=O)(=O)N3CCc4ccccc43)ccc21,-6.12%
6,Cc1cc(Cl)ccc1OCCCC(=O)N1CCCc2ccccc21,0.2%
7,CN1Cc2ccccc2N(CC(=O)NCc2ccccc2)C1=O,-10.9%
8,Cc1cc(NC(=O)CSc2nnc(-c3cccnc3)n2N)no1,-8.4%
9,O=C1N/C(=C/c2ccc(N3CCOCC3)cc2)C(=O)N1Cc1ccc(F)cc1,2.94%
10,O=C(OCc1nc2ccccc2s1)c1ccco1,10.9%
11,O=C(O)CC/C(=C\c1ccccc1[N+](=O)[O-])c1nc2ccccc2s1,8.67%
12,C/C(=N\Nc1ccc(C)c(Cl)c1)c1cccnc1,-7.12%
13,CCOc1ccc(-c2nc(N)ncc2-c2ccccc2)c(O)c1,25.4%
14,CCOc1ccc(NC(N)=O)cc1,-13.1%
15,CCOC(=O)c1ccc(NC(=O)C2CCC(CNc3c(N4CCOCC4)c(=O)c3=O)CC2)cc1 (centres undefined),-13.8%
16,Cc1nnc(SCC(=O)N(C(C)C)C(C)C)[nH]c1=O,-4.9%
17,CCc1nc(SCC(=O)Nc2ccc(N(C)C)cc2)c2ccccc2n1,-6.88%
18,C#CCOC(=O)c1ccccc1C(=O)OCC#C,21.1%
19,O=C(NCCCNc1ccnc2cc(Cl)ccc12)c1ccccc1F,30.5%
20,COc1ccc(NC(=O)Cn2cnc3c(cnn3C(C)(C)C)c2=O)cc1OC,-17.3%
21,Cc1nc2cc(C(=O)N3CCC4(CC3)OCCO4)ccc2n1-c1cccc(F)c1,-31.9%
22,COC(=O)c1ccc(NC(=O)CO/N=C2\CCCc3nonc32)cc1,2.9%
